Records with an inconclusive call do not appear. The source made the active and inactive calls. Calls come from the whole dose curve; as a rule, active = well fitted inhibition curve with a large enough effect; inconclusive = small, poorly fitted or top-dose-only effect; inactive = no such curve, though single readings can be large or run the other way.
test system: Zika virus NS2B-NS3 protease (linked construct); test: Primary screen NINDS Rhodamine qHTS for Zika virus inhibitors (AID 1347160); conditions: purified NS2B-NS3 protease, Rhodamine110 substrate fluorescence; series mostly up to 57.1 µM; activity change, negative = inhibition: at the top concentration; note: nearly all actives have a fitted effect of over 55% in size
Summary of the method: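 Rhodamine110-peptide cleavage (1.5 µM substrate) by 25 nM linked NS2B-NS3 enzyme at pH 8.0 (Tris, Tween 20), after 15 min RT preincubation with compounds; 15-min fluorescence change normalized to controls and Hill-fitted.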
% is set by controls: 0 for no effect and ±100 for the full control effect; potency is the fitted concentration of half-maximal effect.

SMILES | Potency | activity change, negative = inhibition
O=C(O)c1cc(I)ccc1NC(=O)[C@H](Cc1ccccc1)NCc1ccccc1 | 15.8 µM (active) | 
C[C@@H]1CC[C@]2(C(=O)O)CC[C@]3(C)C(=CCC4[C@@]5(C)C[C@@H](O)[C@H](O)[C@@](C)(CO)C5CC[C@]43C)C2[C@]1(C)O (some centres undefined) |  | -17.5% [at 33.1 µM] (inactive)
C[C@@H](O)[C@H](NC(=O)c1ccc(C#Cc2ccc(CN3CCOCC3)cc2)cc1)C(=O)NO |  | 16% (inactive)
CCOCc1nc2c(N)nc3ccccc3c2n1CC(C)(C)O |  | -18.8% (inactive)
Cc1c(NC(=O)c2cc(C(N)=O)nc3cc(F)ccc23)c(C(F)(F)F)nn1Cc1ccc(C#N)cc1 |  | 14.7% [at 15.1 µM] (inactive)
Nc1ncnc2c1nc(N)n2[C@@H]1O[C@H](CO)[C@@H](O)[C@H]1O |  | 22.2% (inactive)
CC(C)C[C@H](CC(=O)NO)C(=O)N[C@H](C(=O)N[C@@H](C)C(=O)NCCN)C(C)(C)C |  | -11.4% [at 10.7 µM] (inactive)
C=C(C)C1Cc2cc(C(=O)OC3OC(CO)C(O)C(O)C3O)ccc2O1 (centres undefined) |  | -16.7% [at 33.1 µM] (inactive)
COC(=O)C(C)C1CCC2(C)C(=O)C=CC(C)(O)C2C1O (centres undefined) |  | -14.5% (inactive)
COc1ccc2[nH]c3c(-c4cccc5ccccc45)nccc3c2c1 |  | 32.2% (inactive)
CC1CCC2(CO)C(C(=O)O)=CCCC2C1(C)CCc1ccoc1 (centres undefined) |  | -13.3% [at 33.1 µM] (inactive)
Cc1cc(-c2cc(O)ccc2Cl)cc2nnc(Nc3ccc(OCCN4CCCC4)cc3)nc12 |  | 40.2% (inactive)
COc1cc(C(=O)OC[C@H]2O[C@@H](Oc3ccccc3/C=C/C(=O)O)[C@H](O)[C@@H](O)[C@@H]2O)cc(OC)c1OC |  | -11.9% [at 33.1 µM] (inactive)
Cc1cc(C)nc(NS(=O)(=O)c2ccc(NC(=S)NC(=O)COc3ccc(Br)cc3Cl)cc2)n1 | 15.8 µM (active) | 

Reference: PubChem BioAssay (NCATS)
